This is an account of results in PMC7819943, “Rice protein-binding microarrays: a tool to detect cis-acting elements near promoter regions in rice”.

In all, about 68,000 sequences were measured (“fluorescence intensity (a.u.)”: median about 9,100, highest 2% from about 16,000 on). Many of the other results were omitted from the sample, so the highest values are more common in it than they were.

The target in the test is OsWRKY34 (Oryza sativa, UniProt Q0JBA9 1-250). The test can be described thus: protein-binding microarray (RPBM); PBS, 2% BSA, 51.3 ng/ul salmon testes DNA, 50 uM zinc acetate, 200 nM TF, 25 C, 1 h; high values mean tight binding. The following applies: protein: recombinant; tags: N-terminal polyhistidine and DsRed monomer fusion (pET32a); label: CyDye5-dUTP incorporated in the synthesized complementary strand; 3' TTTTT single-stranded linker to array surface; dsDNA, one strand shown. The method, boiled down: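 Per-feature fluorescence intensity (arbitrary units), read on an Axon 4000B scanner, is the binding signal. Transcription factors carrying an N-terminal polyhistidine tag and DsRed fusion were expressed in E. coli BL21-CodonPlus and purified on Ni–NTA. A custom Agilent array, made double-stranded by primer extension with Cy5-dUTP and blocked with 2% BSA, was incubated with 200 nM protein in PBS, 2% BSA, salmon testes DNA and 50 µM zinc acetate at 25 °C for 1 h and then washed.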
Chain of OsWRKY34 (Q0JBA9 entry or part of it): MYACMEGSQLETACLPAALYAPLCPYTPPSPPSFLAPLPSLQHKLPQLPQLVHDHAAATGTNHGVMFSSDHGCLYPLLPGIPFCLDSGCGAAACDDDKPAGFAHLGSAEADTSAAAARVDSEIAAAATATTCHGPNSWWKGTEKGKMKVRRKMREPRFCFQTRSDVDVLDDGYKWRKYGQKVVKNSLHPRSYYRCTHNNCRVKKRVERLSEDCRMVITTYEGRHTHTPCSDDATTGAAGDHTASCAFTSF
Take “GTGGTGGCGGTGGAGGTGGAGGTGGAGGCGCCGTGGTGCGCGGAGTCACCTAGTGCAG”: the binding signal is 12600 fluorescence intensity (a.u.).

For “TGTTCTGCCGGGGTTGTTGCTTACTGATGCAAAACTCTTTCGGAGTCACCTAGTGCAG”, the binding signal was 9240 fluorescence intensity (a.u.).

Consider “CCTGATCGCCTCCTCCGCCACCGCCGTGTTCGATTCGTCTCGGAGTCACCTAGTGCAG”, for which the binding signal is 9670 fluorescence intensity (a.u.).

As for “TTGGGGAGGATTTTTTCTTTTCATTTCATAATTAATTTCCCGGAGTCACCTAGTGCAG”, the binding signal is 11400 fluorescence intensity (a.u.).

For the sequence “TTCTTCTAGAGGAGGAGGAGGCGGCGGGGCGGCGGGCGAGCGGAGTCACCTAGTGCAG”, the binding signal is 17300 fluorescence intensity (a.u.).

“TTTTGGGGTGGGTTTTGGTATCTGATGCTTACGGGCATCTCGGAGTCACCTAGTGCAG”: the binding signal was 18100 fluorescence intensity (a.u.).

“ATACTCCCTCCGTTTCAAAATGTTTGACACCGTTGACTTTCGGAGTCACCTAGTGCAG”: the binding signal was 12500 fluorescence intensity (a.u.).

As to “GCATACATCTCTACTACCTGCATCTCCATCTCAAATCAAACGGAGTCACCTAGTGCAG”, the binding signal is 10400 fluorescence intensity (a.u.).

With “CTCTCTCCAATCTCCATCTCTCTGTCTGATTTGTAATCTTCGGAGTCACCTAGTGCAG”, the binding signal was 16500 fluorescence intensity (a.u.).

For “TGTGCCGTGACTCGATGTGCTCCTCCATCTCTTGCTGCAACGGAGTCACCTAGTGCAG”, the binding signal is 8170 fluorescence intensity (a.u.).

“GCACAAAACCCTCGAGCACCGCCCGCCGCTATATAACAACCGGAGTCACCTAGTGCAG”: the binding signal is 9960 fluorescence intensity (a.u.).

As to “TACTAATTTCCTTCGCACATCCAGCAATCAGATATCCTGACGGAGTCACCTAGTGCAG”, the binding signal is 9760 fluorescence intensity (a.u.).

For the sequence “TTGAGAGCTGGAGGCGCAGGCTGGGATCGGCGGAGCCATGCGGAGTCACCTAGTGCAG”, the binding signal is 63200 fluorescence intensity (a.u.).

Regarding “ATCTCGGTCTCTCACAAGACACACAGCTAATTAGCTCTATCGGAGTCACCTAGTGCAG”, the binding signal was 8470 fluorescence intensity (a.u.).

On to “ATGCCCTGTTACCTGTGTGTGATTTCTTTGTGCTCCATAACGGAGTCACCTAGTGCAG”, for which the binding signal is 17600 fluorescence intensity (a.u.).

As for “TTTCTTTCCTGTTTTAGGAGGGTTTTCCACGTTAAATCTTCGGAGTCACCTAGTGCAG”, the binding signal was 8290 fluorescence intensity (a.u.).

For “GCATAACTAATGGTCTGTTTACTTTGATGGCATTTTCAATCGGAGTCACCTAGTGCAG”, the binding signal was 9570 fluorescence intensity (a.u.).

In the case of “TTAATTATTTCTTGGTATTTGGGTTAAGGGTGGTTGTGCCCGGAGTCACCTAGTGCAG”, the binding signal is 12600 fluorescence intensity (a.u.).

Consider “AGGAGGGCGGAGGAGGTGGTGGTGGTGGTGGTGGAGAGAGCGGAGTCACCTAGTGCAG”, for which the binding signal was 25700 fluorescence intensity (a.u.).

As to “ATACGTCATTTGTATTTGAGTCGGTTTTTAAGTTCCTCCGCGGAGTCACCTAGTGCAG”, the binding signal was 12200 fluorescence intensity (a.u.).

Take “AATCACCATCATCGCTGTTTGGGAGGGTCTGCCTGGCTTACGGAGTCACCTAGTGCAG”: the binding signal is 13100 fluorescence intensity (a.u.).

Take “TTCTTTTTTTGTGGGGAGAGGCGGGCTGTTTTTTTCTTGCCGGAGTCACCTAGTGCAG”: the binding signal is 15900 fluorescence intensity (a.u.).

For “GGCCCACCGTCGCACTCGCGCCTTCCGCTGCTCCGTTGCCCGGAGTCACCTAGTGCAG”, the binding signal is 8880 fluorescence intensity (a.u.).

“GGTTATTATATCTACAAAATTCTTGCACACCTCAGCAATGCGGAGTCACCTAGTGCAG”: the binding signal was 8090 fluorescence intensity (a.u.).

For the sequence “CTCTTGAACGTTGTCGCCCGCCGTTTCCCGCCGCTGTCTCCGGAGTCACCTAGTGCAG”, the binding signal is 18200 fluorescence intensity (a.u.).

“CCGATTCCCTGCCGCATCTGCCCGTTGCCCTCGCGCCCGGCGGAGTCACCTAGTGCAG”: the binding signal was 8880 fluorescence intensity (a.u.).

Regarding “TTGCAAATGCAACCCTATTATGCCATCCTTTGTTATCCTGCGGAGTCACCTAGTGCAG”, the binding signal was 9550 fluorescence intensity (a.u.).

“AACAAGGGAGGGAGGGGCGGCGATCTCCATCTGGCGAGCACGGAGTCACCTAGTGCAG”: the binding signal was 10900 fluorescence intensity (a.u.).

Turning to “TAGCTCGGATTCTGCCCCTAATCCCGCCGTCCGCCTCCGCCGGAGTCACCTAGTGCAG”, the binding signal was 8490 fluorescence intensity (a.u.).

On to “CGCGCCGGGTGGCGTTGGTGTTGGCGCCGGGGAGGGTCAGCGGAGTCACCTAGTGCAG”, for which the binding signal was 9140 fluorescence intensity (a.u.).

Take “GCTTCGGCCCAACAACATTCCACTCGGCCCAACAACCACCCGGAGTCACCTAGTGCAG”: the binding signal was 9750 fluorescence intensity (a.u.).

For the sequence “AAACAGACCCTTAATATGCTATATTTGTCTCCAATAAAACCGGAGTCACCTAGTGCAG”, the binding signal is 8480 fluorescence intensity (a.u.).

For the sequence “TGCCACCACCTTACCCTTTGCCAACATGCATCCGCTCCAACGGAGTCACCTAGTGCAG”, the binding signal was 19100 fluorescence intensity (a.u.).

With “GCGCTCCCGTCGTTGTCTCCGCTGCTTTGTTTCTCGTCGCCGGAGTCACCTAGTGCAG”, the binding signal is 11600 fluorescence intensity (a.u.).

For “TTCACTTTCACCTCGCCGTCTTGGTTGTCTTGCCGTCTTTCGGAGTCACCTAGTGCAG”, the binding signal was 20200 fluorescence intensity (a.u.).

Turning to “TAACAGTTGACACAGGGAGCGGAGGGGCAGCTTGGTCATTCGGAGTCACCTAGTGCAG”, the binding signal was 8420 fluorescence intensity (a.u.).

In the case of “CAGTTCTTCGTTCTTGTCTTTACTCTCATGATTTTCTCTTCGGAGTCACCTAGTGCAG”, the binding signal is 10900 fluorescence intensity (a.u.).

In the case of “GGCGGGCGCGGTGGAGGCGGGGAGGAAGGGGAGCGGAGGTCGGAGTCACCTAGTGCAG”, the binding signal was 9390 fluorescence intensity (a.u.).

As to “CAAAGGTTCTAATGTTTGACCTCATTCTTATCTAAAACGACGGAGTCACCTAGTGCAG”, the binding signal was 9440 fluorescence intensity (a.u.).

As to “GGCTTTGTATTTTGGTGTTGAGTCCCTTCCATACAAGAACCGGAGTCACCTAGTGCAG”, the binding signal is 8040 fluorescence intensity (a.u.).

For “GGCTCGTCGGAGTAGGGGCGCTCGGGGTATGGGGCTCGGCCGGAGTCACCTAGTGCAG”, the binding signal is 20400 fluorescence intensity (a.u.).

As for “TTGGTTTTGGTTTGGGTGGTTGATGTGTGGGTGGTGGTGGCGGAGTCACCTAGTGCAG”, the binding signal was 19000 fluorescence intensity (a.u.).

In the case of “CGCTGTTTTTTTTTTATTTTGACGGGTAGTAGAGGCCGCGCGGAGTCACCTAGTGCAG”, the binding signal was 9990 fluorescence intensity (a.u.).
